An excerpt weighted towards active compounds, which were near 7.3% of everything screened.
SMN2 splice enh – qHTS Assay for Enhancers of SMN2 Splice Variant Expression. HEK293 SMN2-luciferase splicing reporter, luminescence, 30-36 h. hit rate 2.8% among 210,000. Potency, µM (titrated, usually from 46.1 µM), actives largely listed as activators; note: nearly all actives have a fitted effect of over 55% in size
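HEK293 cells carry an SMN2 […]–luciferase reporter in which exon 7 inclusion puts luciferase in frame. Cells were plated 10-12 h before compound addition, then incubated 30-36 h at 37C. ONE-Glo luminescence was read; sodium butyrate at 4.5 mM final served as control.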
Luc counter – Counterscreen for Luciferase (Kinase-Glo TM) Inhibition. Kinase-Glo luciferase, ATP luminescence, 8 min. Potency, µM (highest dose often 38.3 µM), most hits filed as inhibitors. hit rate 0.28% among 200,000. AID 1379, 2008; note: nearly all actives have a fitted effect of over 60% in size
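Recombinant Kinase-Glo luciferase, 10 uM ATP (linear range), luciferin; imidazole pH 7.2 / KCl / MgCl2 / Tween / BSA buffer; 8 min RT; luminescence.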
NPC1 promoter act – qHTS Assay for NPC1 Promoter Activators; Huh7 NPC1 promoter luciferase reporter, 24 h; Potency, µM (doses to about 9.22 µM), usual class: activators; hit rate 2.4% among 320,000; AID 485313, 2010; note: nearly all actives have a fitted effect of over 60% in size
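Compounds in DMSO were transferred onto Huh7 NPC1-luciferase reporter cells pre-incubated 2 h; after 24 h at 37 °C, Amplite reagent was dispensed and luminescence recorded 10 min later.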
Rab9 prom act – qHTS Assay for Rab9 Promoter Activators. hit rate 2.8% among 320,000. AID 485297, 2010. Potency, µM (doses to about 9.22 µM), most hits filed as activators. Huh7 Rab9 promoter-luciferase reporter, luminescence, 24 h; note: nearly all actives have a fitted effect of over 60% in size
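Cell-based reporter: Huh7 stable for Rab9 promoter-driven luciferase, plated in reduced-serum medium with 10% FBS at 1500 cells/well, compound-treated 24 h at 37 °C, luminescence read after 10 min reagent.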
FLuc counter – qHTS profiling assay for firefly luciferase inhibitor/activator using purifed enzyme and Km concentrations of substrates (counterscreen for miR-21 project); Luciferin 4-monooxygenase (Photinus pyralis), P08659; purified FLuc, Km substrates, luminescence inhibition; Potency, µM (titrated, usually from 57.5 µM), hits mostly inhibitors; hit rate 6.9% among 360,000; AID 588342, 2011; note: nearly all actives have a fitted effect of over 55% in size
Target sequence (P08659 whole entry, looked up): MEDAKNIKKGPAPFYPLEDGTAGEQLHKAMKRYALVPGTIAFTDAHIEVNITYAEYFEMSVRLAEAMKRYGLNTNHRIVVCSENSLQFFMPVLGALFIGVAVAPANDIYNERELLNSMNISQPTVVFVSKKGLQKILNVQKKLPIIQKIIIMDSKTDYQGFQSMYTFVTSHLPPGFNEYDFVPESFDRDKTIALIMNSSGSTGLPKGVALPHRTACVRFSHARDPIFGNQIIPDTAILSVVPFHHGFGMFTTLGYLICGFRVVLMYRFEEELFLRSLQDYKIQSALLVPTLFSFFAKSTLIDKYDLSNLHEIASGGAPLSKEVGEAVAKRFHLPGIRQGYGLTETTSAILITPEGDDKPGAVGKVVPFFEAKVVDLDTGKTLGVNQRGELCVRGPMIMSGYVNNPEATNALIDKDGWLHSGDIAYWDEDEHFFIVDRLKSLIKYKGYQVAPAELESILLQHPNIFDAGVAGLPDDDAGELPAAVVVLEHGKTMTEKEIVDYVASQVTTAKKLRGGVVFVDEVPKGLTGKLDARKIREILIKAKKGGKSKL
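Purified P. pyralis luciferase (10nM final) with 10uM D-luciferin and 10uM ATP (Km levels) in 50mM Tris acetate pH 7.5, 10mM Mg acetate, 0.01% Tween-20, 0.05% BSA; qHTS 6-point titration, ~60 µM downward; luminescence read.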
A number is an active result; - = inactive; ? = inconclusive; . = no result given; [ ] = dose if it differs, or a comment. Calls come from the whole dose curve; as a rule, active = well fitted curve in the direction sought with a large enough effect; inconclusive = small, poorly fitted or top-dose-only effect, or another doubt; inactive = no such curve, though single readings can be large; an effect the other way counts as inactive or inconclusive.

SMILES | SMN2 splice enh | Luc counter | NPC1 promoter act | Rab9 prom act | FLuc counter
CCOc1ccc(C(=O)/C=C/c2cn(CC(O)CN3CCc4ccccc43)c3ccccc23)cc1 (centres undefined) | - | . | . | . | -
O=C(Nc1cccc(/C=C/c2ccccn2)c1)c1ccc(-n2cncn2)c([N+](=O)[O-])c1 | . | . | - | - | 23.9µM
CCCCSc1nsc(NC(C)=O)n1 | 18µM | - | 2.2µM | 1.4µM | 11µM
c1ccc(-c2nccc(-c3ccc4c(c3)OCO4)n2)cc1 | ? | - | ? | ? | 19µM
Nc1ccc(-c2nc3ccc(N)cc3s2)cc1 | . | . | ? | ? | 0.269µM
COc1ccc2nc(SCc3nc(N)nc(Nc4ccccc4)n3)[nH]c2c1 | - | - | - | - | 13µM
Cc1ccc(Cn2cccc(-c3nc4ccccc4s3)c2=O)cc1 | 7.1µM | - | 2.8µM | 2.2µM | 2.1µM
CN(C)/C=C(\C#N)C(=O)Nc1ccc(F)cc1 | - | - | - | ? | ?
c1ccc(-c2cc(-c3nc(-c4cccnc4)no3)c3ccccc3n2)cc1 | - | - | - | - | -
O=C(Nc1ccccc1)Nc1ccccc1C(=O)NCC1CC1 | . | . | - | - | 15µM
CCCCC(=O)N1CCN(c2nc3c(C)c(C)ccc3s2)CC1 | . | . | . | . | -
COc1ccc(NC(=O)C2=C(C)Nc3nc(CCCO)nn3C2c2ccc(O)cc2)cc1 (centres undefined) | . | . | . | . | -
Cc1noc(C(=O)Nc2ccc(C#N)cc2)c1Cl | . | . | - | - | -
CCCS/C(N)=N/N=C/c1ccccc1O | 11µM | - | 2.8µM | 2.5µM | 9.5µM
Cc1ccc(NC(=O)CO/N=C/c2ccc(N(C)C)cc2)cc1 | - | - | - | - | 15µM
O=C(O)CSc1nc2ccccc2[nH]1 | -[9.22 µM] | -[7.66 µM] | - | - | -
CC(=O)C1=C(O)C(=O)N(c2ccc(Br)cn2)C1c1ccc(F)cc1 (centres undefined) | - | - | 2.2µM | 4µM | -
CC1CCN(C(=O)COC(=O)c2ccc3c(c2)OCO3)CC1 | - | - | ? | 3.5µM | 17µM
Cc1c(C(=O)N(Cc2ccc(N(C)C)cc2)CC2CCCO2)oc2ccc(Cl)cc12 (centres undefined) | - | . | . | . | -
CC(=O)NCCc1nc2cc(NC(=O)c3cccc([N+](=O)[O-])c3)ccc2n1C | . | . | 2.8µM | 2.8µM | ?
CC(=O)N(C)c1ccc(NC(=O)Nc2ccccc2C)cc1 | 13µM | - | ? | 2.8µM | 12µM
Cc1oc2c(c1C(=O)Nc1cccc(C(=O)O)c1)CCCC2 | - | - | ? | ? | 19µM
O=C(NCc1ccccc1)c1ccc2ccccc2n1 | . | . | - | - | -
c1ccc(-c2noc(-c3ccc4ccccc4c3)n2)nc1 | 0.5µM | 10µM | - | - | 0.067µM
COc1ccc(Cn2c(SCc3ccc(C(=O)NC4CCCCC4)cc3)nc3cccnc32)cc1 | . | . | . | . | -
SMILES | SMN2 splice enh | Luc counter | NPC1 promoter act | Rab9 prom act | FLuc counter
O=C(O)c1ccc(CSc2nc3ccccc3[nH]2)cc1 | . | . | - | - | 16.9µM
CCSc1nncn1/N=C/c1ccc(OC)c(OC)c1 | ? | - | - | - | ?
CCc1ccc(CNC(=O)CCCN2C(=O)c3cccnc3Oc3ccc(Cl)cc32)cc1 | . | . | . | . | -
Cc1ccc(C(=O)N2CCCCC2)cc1NC1=C(Cl)C(=O)N(Cc2ccccc2)C1=O | . | . | - | - | .
CCOc1ccc2nc(NC(=O)CN3C(=O)NC4(CCCC4)C3=O)sc2c1 | . | . | - | - | 6.7µM
COc1cc(Cl)ccc1OCc1cc(C(=O)N(C)Cc2cccc3cnccc23)no1 | . | . | ? | ? | 13µM
CC(C)(O)C(=O)O | - | . | . | . | .
COc1cc(OC)c(Nc2nc3ccccc3c3nncn23)cc1Cl | - | . | . | . | -
Cc1ccc2cc(/C=C/C(=O)c3ccco3)c(Cl)nc2c1 | . | . | ? | 2.5µM | ?
O=C(N/N=C/c1cc([N+](=O)[O-])ccc1O)c1ccc2c(c1)OCCO2 | - | - | - | - | ?
Cc1cc(NC(=O)c2ccc(NC(=O)C(C)Oc3ccccc3)cc2)no1 (centres undefined) | - | - | - | - | -
C/C(=N\NC1=NCCN1)c1ccc(Cl)cc1 | . | . | - | - | -
Cc1cc2c(cc1C)N(CC(=O)N1CCCC1)C(=O)CC(c1ccccc1)=N2 | - | - | - | - | 13.5µM
CCOCC(=O)Nc1nc2ccccc2s1 | 14µM | - | 3.2µM | ? | 24µM

Screening data (PubChem BioAssay)
